Data: PubChem BioAssay AID1159580 (chemical genetic matrix, 2015)
The campaign covered roughly 5,500 compounds. About 2,000 (36%) were called active. Inconclusive results (about 18%) are left out. Cut-off read from the data, not from the text of the source: active = normalized growth mostly below about 0.91 (no sharp cut-off); inconclusive = no clear call, values can overlap the other calls; inactive = mostly above about 0.92. Some of the results follow.

Experiment: chemical genetic growth profiling, strain panel (AID 1159580);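 note: tested at 20 µM; growth read once vehicle control cultures reached saturation at 30 °C; 1 = growth at the plate median or of vehicle wells; lower values mean less growth of the strain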
Conditions: S. cerevisiae deletion strains, growth OD

Measured: normalized growth

O=C1c2cccc(O)c2C(=O)c2c(O)cccc21
inactive: locus YKL068W, stronger effect = lower value 0.967 | locus YKL085W, strain MDH1 (second series), stronger effect = lower value 0.944 | locus YKL085W, strain MDH1, stronger effect = lower value 0.944 | locus YKR026C, strain gcn3, stronger effect = lower value 0.97 | locus YKR091W, strain srl3, stronger effect = lower value 0.97 | locus YLL001W, strain dnm1, stronger effect = lower value 0.903 | locus YLL026W, stronger effect = lower value 0.941 | locus YLL041C, strain sdh2, stronger effect = lower value 0.953 | locus YLR102C, strain apc9, stronger effect = lower value 0.961 | locus YLR113W, strain HOG1, stronger effect = lower value 1 | locus YLR342W, strain FKS1 (second series), stronger effect = lower value 0.923 | locus YLR342W, strain FKS1, stronger effect = lower value 0.975 | locus YLR357W, strain rsc2, stronger effect = lower value 0.995 | locus YLR384C, strain iki3, stronger effect = lower value 0.936 | locus YMR125W, strain sto1, stronger effect = lower value 0.959 | locus YMR129W, stronger effect = lower value 0.972 | locus YMR205C, strain PFK2, stronger effect = lower value 0.96 | locus YMR307W, strain GAS1, stronger effect = lower value 0.677 | locus YNL183C, strain NPR1, stronger effect = lower value 0.836 | locus YNL322C, strain KRE1 (second series), stronger effect = lower value 0.965 | locus YNR049C, strain mso1, stronger effect = lower value 0.942 | locus YOL012C, strain htz1 0.695 | locus YOR080W, strain dia2, stronger effect = lower value 0.948 | locus YOR231W, strain MKK1, stronger effect = lower value 0.895 | locus YOR265W, strain rbl2, stronger effect = lower value 0.935 | locus YOR316C, strain cot1, stronger effect = lower value 0.941 | locus YPL078C, strain atp4, stronger effect = lower value 0.897 | locus YPL256C, strain CLN2, stronger effect = lower value 0.996 | locus YPR119W, strain clb2, stronger effect = lower value 0.931 | locus YPR141C, strain kar3, stronger effect = lower value 0.966
active: locus YJR043C, strain POL32, stronger effect = lower value 0.767 | locus YJR066W, strain TOR1, stronger effect = lower value 0.796 | locus YKL009W, strain mrt4, stronger effect = lower value 0.844 | locus YKL160W, strain elf1, stronger effect = lower value 0.835 | locus YKL190W, strain CNB1, stronger effect = lower value 0.697 | locus YKR001C, strain vps1, stronger effect = lower value 0.405 | locus YLR027C, strain aat2, stronger effect = lower value 0.878 | locus YLR039C, strain RIC1, stronger effect = lower value 0.178 | locus YLR058C, strain SHM2, stronger effect = lower value 0.684 | locus YLR221C, strain rsa3, stronger effect = lower value 0.856 | locus YLR258W, strain gsy2, stronger effect = lower value 0.909 | locus YLR262C, strain YPT6 (second series), stronger effect = lower value 0.406 | locus YLR262C, strain YPT6, stronger effect = lower value 0.24 | locus YLR268W, strain sec22, stronger effect = lower value 0.606 | locus YLR320W, strain mms22, stronger effect = lower value 0.435 | locus YLR330W, strain CHS5, stronger effect = lower value 0.688 | locus YLR371W, strain rom2, stronger effect = lower value 0.789 | locus YLR418C, strain cdc73, stronger effect = lower value 0.401 | locus YML016C, strain PPZ1, stronger effect = lower value 0.82 | locus YML032C, strain rad52, stronger effect = lower value 0.291 | locus YML120C, strain ndi1, stronger effect = lower value 0.866 | locus YML124C, strain tub3, stronger effect = lower value 0.802 | locus YMR058W, strain fet3, stronger effect = lower value 0.747 | locus YMR078C, strain ctf18, stronger effect = lower value 0.841 | locus YMR223W, strain ubp8, stronger effect = lower value 0.668 | locus YMR231W, strain pep5, stronger effect = lower value 0.882 | locus YMR263W, strain SAP30, stronger effect = lower value 0.756 | locus YNL067W, strain RPL9B, stronger effect = lower value 0.699 | locus YNL071W, strain lat1, stronger effect = lower value 0.831 | locus YNL128W, strain TEP1, stronger effect = lower value 0.638 | locus YNL153C, strain GIM3, stronger effect = lower value 0.568 | locus YNL209W, strain ssb2, stronger effect = lower value 0.879 | locus YNL233W, strain BNI4, stronger effect = lower value 0.729 | locus YNL248C, strain rpa49, stronger effect = lower value 0.55 | locus YNL250W, strain rad50, stronger effect = lower value 0.463 | locus YNL271C, strain bni1, stronger effect = lower value 0.847 | locus YNL298W, strain CLA4, stronger effect = lower value 0.823 | locus YNL307C, strain MCK1, stronger effect = lower value 0.669 | locus YNL322C, strain KRE1, stronger effect = lower value 0.803 | locus YNR052C, strain pop2, stronger effect = lower value 0.59 | locus YOL147C, strain pex11, stronger effect = lower value 0.749 | locus YOR001W, strain rrp6, stronger effect = lower value 0.855 | locus YOR061W, strain CKA2, stronger effect = lower value 0.847 | locus YOR069W, strain VPS5, stronger effect = lower value 0.79 | locus YOR070C, strain gyp1, stronger effect = lower value 0.874 | locus YOR083W, strain WHI5, stronger effect = lower value 0.793 | locus YOR106W, strain vam3, stronger effect = lower value 0.577 | locus YOR136W, strain idh2, stronger effect = lower value 0.845 | locus YOR144C, strain elg1, stronger effect = lower value 0.886 | locus YOR184W, strain ser1, stronger effect = lower value 0.375 | locus YOR270C, strain vph1, stronger effect = lower value 0.364 | locus YOR290C, strain snf2, stronger effect = lower value 0.796 | locus YPL051W, strain arl3, stronger effect = lower value 0.737 | locus YPL106C, strain sse1, stronger effect = lower value 0.705 | locus YPL240C, strain hsp82, stronger effect = lower value 0.909 | locus YPL241C, strain CIN2, stronger effect = lower value 0.847 | locus YPR163C, strain tif3, stronger effect = lower value 0.775 | locus YPR167C, strain met16, stronger effect = lower value 0.851 | strain wtn01, stronger effect = lower value 0.752
